Laboratory results reported in the supplement of paper PMC10849652.
The full data set covers some 7,900 targets. This sample favours those with a hit. About 0.6% of all pairs of compound and target were hits.

Columns and labels:
Test in all cases: log2 fold change, soluble protein after heating vs DMSO (PISA); higher = thermal stabilisation; K562 cells, 10 uM, 30 min; active = over 0.2 and 3.5 SD of the protein, either way, in both replicates (recomputed)
bafetinib = compound: Cc1ccc(NC(=O)c2ccc(CN3CC[C@H](N(C)C)C3)c(C(F)(F)F)c2)cc1Nc1nccc(-c2cncnc2)n1 [bafetinib]
Procedure, shortened: (§1)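 Values are thermal stability changes relative to control samples and are taken from duplicates. They are stated as log2 fold changes. Before quantification by TMTpro 16plex LC-MS/MS with equalised channel sums, K562 cells at 2×10^6 cells/mL were treated with 10 μM compound for 30 min, heated in aliquots for 3 min across 48°C-58°C, pooled, extracted in PBS with 0.5% NP-40 at 4°C, and centrifuged at 21,000xg for 90 min to give the soluble supernatant.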

[1] = compound: Cc1cccc(CC(=O)N2CCc3c2ccc(-c2cn(C)c4ncnc(N)c24)c3F)n1
Procedure, shortened: as §1

nilotinib = compound: Cc1cn(-c2cc(NC(=O)c3ccc(C)c(Nc4nccc(-c5cccnc5)n4)c3)cc(C(F)(F)F)c2)cn1 [nilotinib]
Procedure, shortened: as §1

[2] = compound: Cc1nc(Nc2n[nH]c3c2CN(C(=O)N[C@H](CN(C)C)c2ccccc2)C3(C)C)c2sccc2n1
Procedure, shortened: as §1

dasatinib = compound: Cc1nc(Nc2ncc(C(=O)Nc3c(C)cccc3Cl)s2)cc(N2CCN(CCO)CC2)n1 [dasatinib]
Procedure, shortened: as §1

[3] = compound: Cc1ncc(-c2ccnc(Nc3ccc(S(C)(=O)=O)cc3)n2)n1C(C)C
Procedure, shortened: as §1

[4] = compound: Cn1cc(-c2ccc3c(c2)CCN3C(=O)Cc2cccc(C(F)(F)F)c2)c2c(N)ncnc21
Procedure, shortened: as §1

[5] = compound: Cn1cc(-c2ccc3nnc(C(F)(F)c4ccc5ncccc5c4)n3n2)cn1
Procedure, shortened: as §1

tipifarnib = compound: Cn1cncc1[C@@](N)(c1ccc(Cl)cc1)c1ccc2c(c1)c(-c1cccc(Cl)c1)cc(=O)n2C [tipifarnib]
Procedure, shortened: as §1

mubritinib = compound: FC(F)(F)c1ccc(/C=C/c2nc(COc3ccc(CCCCn4ccnn4)cc3)co2)cc1 [mubritinib]
Procedure, shortened: as §1

[6] = compound: NC(=O)Nc1cc(-c2cccc(F)c2)sc1C(=O)N[C@H]1CCCNC1
Procedure, shortened: as §1

[7] = compound: NC(=O)c1cnc(N[C@@H]2CCCC[C@@H]2N)nc1Nc1cccc(-n2nccn2)c1
Procedure, shortened: as §1

[8] = compound: NC1(c2ccc(-c3nc4ccn5c(=O)[nH]nc5c4cc3-c3ccccc3)cc2)CCC1
Procedure, shortened: as §1

[9] = compound: NCC(=O)Nc1ccc(-n2nc(C(F)(F)F)cc2-c2ccc3c(ccc4ccccc43)c2)cc1
Procedure, shortened: as §1

entinostat = compound: Nc1ccccc1NC(=O)c1ccc(CNC(=O)OCc2cccnc2)cc1 [entinostat]
Procedure, shortened: as §1

vorinostat = compound: O=C(CCCCCCC(=O)Nc1ccccc1)NO [vorinostat]
Procedure, shortened: as §1

citarinostat = compound: O=C(CCCCCCNC(=O)c1cnc(N(c2ccccc2)c2ccccc2Cl)nc1)NO [citarinostat]
Procedure, shortened: as §1

silmitasertib = compound: O=C(O)c1ccc2c(c1)nc(Nc1cccc(Cl)c1)c1ccncc12 [silmitasertib]
Procedure, shortened: as §1

[10] = compound: O=C1NC(=O)C(c2cnc3ccccn23)=C1c1cn2c3c(cc(F)cc13)CN(C(=O)N1CCCCC1)CC2
Procedure, shortened: as §1

[11] = compound: c1cc(OCCN2CCCCC2)cc(-c2n[nH]c3ccc(-c4nnc[nH]4)cc23)c1
Procedure, shortened: as §1

Measured: log2 fold change

STAT5B (UniProt P51692)
active: dasatinib -0.443
inactive: bafetinib -0.056 | [1] 0.109 | nilotinib -0.218 | [2] -0.432 | [3] 0.162 | [4] 0.07 | [5] 0.08 | tipifarnib -0.163 | mubritinib 0.308 | [6] -0.027 | [7] -0.022 | [8] -0.207 | [9] -0.129 | entinostat 0.282 | vorinostat 0.18 | citarinostat 0.15 | silmitasertib 0.043 | [10] 0.045 | [11] 0.024

SMARCA5 (UniProt O60264)
inactive: bafetinib -0.052 | [1] 0.001 | nilotinib -0.019 | [2] -0.152 | dasatinib -0.052 | [3] 0.002 | [4] -0.088 | [5] -0.112 | tipifarnib -0.022 | mubritinib 0.184 | [6] -0.084 | [7] -0.121 | [8] -0.095 | [9] -0.01 | entinostat 0.097 | vorinostat 0.204 | citarinostat -0.094 | silmitasertib 0.028 | [10] -0.034 | [11] 0.03

SPART (UniProt Q8N0X7)
Chain of UniProt Q8N0X7 (Q8N0X7 whole entry, looked up): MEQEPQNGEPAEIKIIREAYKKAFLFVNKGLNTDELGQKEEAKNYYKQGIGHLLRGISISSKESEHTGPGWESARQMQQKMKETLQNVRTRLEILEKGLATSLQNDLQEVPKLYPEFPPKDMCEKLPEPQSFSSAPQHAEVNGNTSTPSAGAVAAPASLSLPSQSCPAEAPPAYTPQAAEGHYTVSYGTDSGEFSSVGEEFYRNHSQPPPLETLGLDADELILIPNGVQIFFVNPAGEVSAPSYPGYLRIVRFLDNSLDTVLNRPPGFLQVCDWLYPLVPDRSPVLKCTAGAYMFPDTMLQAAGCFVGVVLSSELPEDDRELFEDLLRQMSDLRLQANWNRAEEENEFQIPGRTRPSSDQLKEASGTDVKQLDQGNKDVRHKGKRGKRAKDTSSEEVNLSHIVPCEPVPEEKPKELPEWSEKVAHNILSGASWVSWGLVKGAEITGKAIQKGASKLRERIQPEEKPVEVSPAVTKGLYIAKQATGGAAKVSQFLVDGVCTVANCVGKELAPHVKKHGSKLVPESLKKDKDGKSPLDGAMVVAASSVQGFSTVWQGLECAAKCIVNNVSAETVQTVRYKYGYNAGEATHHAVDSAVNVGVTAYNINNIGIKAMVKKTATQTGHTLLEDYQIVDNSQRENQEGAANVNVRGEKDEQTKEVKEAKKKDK
inactive: bafetinib -0.041 | [1] -0.024 | nilotinib -0.047 | [2] -0.006 | dasatinib -0.117 | [3] 0.051 | [4] -0.025 | [5] 0.059 | tipifarnib -0.077 | mubritinib 0.063 | [6] -0.032 | [7] -0.105 | [8] -0.053 | [9] 0.006 | entinostat 0.043 | vorinostat -0.032 | citarinostat 0.015 | silmitasertib 0.081 | [10] -0.024 | [11] 0.04

STK17B (UniProt O94768)
inactive: bafetinib 0.024

SNW1 (UniProt Q13573)
inactive: bafetinib -0.049 | [1] -0.071 | nilotinib 0.004 | [2] 0.067 | dasatinib 0.027 | [3] 0.088 | [4] -0.055 | [5] -0.043 | tipifarnib 0.026 | mubritinib -0.006 | [6] 0.034 | [7] 0.019 | [8] 0.017 | [9] 0.02 | entinostat -0.056 | vorinostat -0.044 | citarinostat -0.019 | silmitasertib 0.062 | [10] 0.05 | [11] -0.05

SMG1 (UniProt Q96Q15)
inactive: bafetinib 0.059 | [1] -0.012 | nilotinib 0.03 | [2] -0.061 | dasatinib -0.266 | [3] -0.015 | [4] -0.035 | [5] 0.023 | tipifarnib -0.098 | mubritinib 0.064 | [6] -0.073 | [7] -0.111 | [8] -0.101 | [9] -0.073 | entinostat -0.097 | vorinostat -0.012 | citarinostat 0.024 | silmitasertib 0.142 | [10] 0.013 | [11] -0.187

ST3GAL2 (UniProt Q16842)
inactive: bafetinib 0.092 | [1] -0.008 | nilotinib 0.191 | [2] -0.042 | dasatinib 0.179 | [3] 0.081 | [4] -0.039 | [5] -0.022 | tipifarnib 0.076 | mubritinib -0.026 | [6] -0.066 | [7] 0.101 | [8] -0.04 | [9] 0.008 | entinostat -0.028 | vorinostat -0.013 | citarinostat 0.008 | silmitasertib -0.003 | [10] -0.016 | [11] -0.05

SLK isoform 2 (UniProt Q9H2G2)
Chain of UniProt Q9H2G2 (Q9H2G2 whole entry, looked up): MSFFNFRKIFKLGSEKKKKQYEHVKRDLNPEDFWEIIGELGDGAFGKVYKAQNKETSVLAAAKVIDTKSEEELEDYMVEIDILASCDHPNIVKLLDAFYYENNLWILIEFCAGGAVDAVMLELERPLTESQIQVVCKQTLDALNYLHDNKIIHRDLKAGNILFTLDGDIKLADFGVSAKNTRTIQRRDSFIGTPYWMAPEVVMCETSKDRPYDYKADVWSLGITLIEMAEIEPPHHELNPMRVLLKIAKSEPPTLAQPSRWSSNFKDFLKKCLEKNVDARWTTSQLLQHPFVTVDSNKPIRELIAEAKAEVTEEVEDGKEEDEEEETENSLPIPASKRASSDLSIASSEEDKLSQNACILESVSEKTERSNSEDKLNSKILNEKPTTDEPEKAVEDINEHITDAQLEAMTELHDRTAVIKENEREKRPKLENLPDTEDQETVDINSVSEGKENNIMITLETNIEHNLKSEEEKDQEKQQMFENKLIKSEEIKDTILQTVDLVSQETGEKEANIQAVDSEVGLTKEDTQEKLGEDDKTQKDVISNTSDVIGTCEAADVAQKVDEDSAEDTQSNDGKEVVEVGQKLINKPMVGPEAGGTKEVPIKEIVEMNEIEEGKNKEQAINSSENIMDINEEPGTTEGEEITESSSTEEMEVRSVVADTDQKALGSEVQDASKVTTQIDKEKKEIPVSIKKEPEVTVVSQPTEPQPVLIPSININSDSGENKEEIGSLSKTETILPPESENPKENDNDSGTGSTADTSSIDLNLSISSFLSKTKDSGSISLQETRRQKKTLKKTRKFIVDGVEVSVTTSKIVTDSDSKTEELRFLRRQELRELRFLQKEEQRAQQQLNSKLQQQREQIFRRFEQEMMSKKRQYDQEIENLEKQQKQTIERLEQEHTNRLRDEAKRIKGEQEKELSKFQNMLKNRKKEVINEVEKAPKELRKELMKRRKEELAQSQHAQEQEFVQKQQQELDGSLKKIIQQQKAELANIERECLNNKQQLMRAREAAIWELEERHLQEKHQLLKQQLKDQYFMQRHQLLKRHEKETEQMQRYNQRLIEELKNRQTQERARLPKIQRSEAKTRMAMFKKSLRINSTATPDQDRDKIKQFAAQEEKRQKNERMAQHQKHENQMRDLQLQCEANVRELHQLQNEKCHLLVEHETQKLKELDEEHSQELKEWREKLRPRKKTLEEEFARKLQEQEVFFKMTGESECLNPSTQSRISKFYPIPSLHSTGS
inactive: bafetinib -0.032 | [1] -0.076 | nilotinib -0.041 | [2] -0.169 | dasatinib -0.085 | [3] 0.015 | [5] 0.004 | tipifarnib -0.018 | mubritinib 0.026 | [7] -0.042 | [8] -0.058 | [9] -0.014 | entinostat 0.048 | vorinostat 0.006 | citarinostat 0.074 | silmitasertib 0.124 | [10] 0.009 | [11] -0.044
active: [4] -0.289 | [6] -0.314

STAM2 (UniProt O75886)
inactive: bafetinib -0.067 | [1] 0.014 | nilotinib 0.007 | [2] -0.077 | dasatinib 0.044 | [3] -0.008 | [4] 0.016 | [5] 0.009 | tipifarnib -0.012 | mubritinib 0.019 | [6] -0.111 | [7] -0.136 | [8] -0.133 | [9] -0.101 | entinostat 0.012 | vorinostat 0.04 | citarinostat 0.026 | silmitasertib 0.049 | [10] -0.041 | [11] 0.064

SUPT5H (UniProt O00267)
inactive: bafetinib -0.044 | [1] 0.033 | nilotinib -0.055 | [2] -0.042 | dasatinib -0.082 | [3] 0.01 | [4] 0.024 | [5] 0.036 | tipifarnib -0.037 | mubritinib 0.031 | [6] -0.031 | [7] -0.049 | [8] -0.129 | [9] -0.095 | entinostat 0.029 | vorinostat 0.043 | citarinostat 0.074 | silmitasertib 0.038 | [10] -0.115 | [11] -0.028

SPPL2B (UniProt Q8TCT7)
Chain of UniProt Q8TCT7 (Q8TCT7 whole entry, looked up): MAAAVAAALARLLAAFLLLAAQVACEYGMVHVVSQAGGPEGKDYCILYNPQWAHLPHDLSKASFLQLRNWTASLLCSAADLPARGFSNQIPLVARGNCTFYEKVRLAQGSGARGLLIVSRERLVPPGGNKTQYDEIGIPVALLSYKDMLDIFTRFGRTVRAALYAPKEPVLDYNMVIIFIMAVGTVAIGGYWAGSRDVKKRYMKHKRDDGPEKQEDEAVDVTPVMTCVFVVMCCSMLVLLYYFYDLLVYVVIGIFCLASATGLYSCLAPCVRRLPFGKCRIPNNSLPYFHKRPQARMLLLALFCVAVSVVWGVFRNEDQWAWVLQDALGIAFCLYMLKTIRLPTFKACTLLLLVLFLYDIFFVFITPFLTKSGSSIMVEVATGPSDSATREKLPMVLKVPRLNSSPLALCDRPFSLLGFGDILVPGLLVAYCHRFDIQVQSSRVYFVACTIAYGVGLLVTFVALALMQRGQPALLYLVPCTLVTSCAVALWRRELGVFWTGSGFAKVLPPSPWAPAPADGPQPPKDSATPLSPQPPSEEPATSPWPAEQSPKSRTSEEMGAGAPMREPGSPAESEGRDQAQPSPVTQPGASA
inactive: bafetinib -0.087 | [1] 0.066 | nilotinib -0.016 | [2] -0.006 | dasatinib -0.066 | [3] 0.009 | [4] 0.116 | [5] -0.118 | tipifarnib 0.036 | mubritinib -0.008 | [6] 0.06 | [7] 0.009 | [8] -0.031 | [9] -0.016 | entinostat -0.052 | vorinostat -0.013 | citarinostat 0.05 | silmitasertib -0.037 | [10] 0.029 | [11] -0.025

SPAST (UniProt Q9UBP0)
inactive: bafetinib -0.015 | [1] -0.057 | nilotinib -0.05 | [2] -0.054 | [3] 0.026 | [4] 0.099 | [5] -0.022 | tipifarnib -0.065 | mubritinib 0.036 | [6] 0.027 | [7] -0.003 | [8] -0.12 | [9] -0.109 | entinostat 0.075 | vorinostat 0.033 | citarinostat 0.058 | silmitasertib 0.028 | [10] -0.035 | [11] -0.029
active: dasatinib -0.246

SQSTM1 (UniProt Q13501)
inactive: bafetinib -0.138 | [1] 0.056 | nilotinib 0.042 | [2] -0.227 | dasatinib -0.006 | [3] 0.172 | [4] 0.001 | [5] 0.022 | tipifarnib 0.186 | mubritinib 0.034 | [6] -0.036 | [7] -0.12 | [8] -0.068 | [9] -0.079 | entinostat 0.051 | vorinostat 0.007 | citarinostat 0.081 | silmitasertib 0.056 | [10] 0.019 | [11] -0.094

SUN2 (UniProt Q9UH99)
Chain of UniProt Q9UH99 (Q9UH99 whole entry, looked up): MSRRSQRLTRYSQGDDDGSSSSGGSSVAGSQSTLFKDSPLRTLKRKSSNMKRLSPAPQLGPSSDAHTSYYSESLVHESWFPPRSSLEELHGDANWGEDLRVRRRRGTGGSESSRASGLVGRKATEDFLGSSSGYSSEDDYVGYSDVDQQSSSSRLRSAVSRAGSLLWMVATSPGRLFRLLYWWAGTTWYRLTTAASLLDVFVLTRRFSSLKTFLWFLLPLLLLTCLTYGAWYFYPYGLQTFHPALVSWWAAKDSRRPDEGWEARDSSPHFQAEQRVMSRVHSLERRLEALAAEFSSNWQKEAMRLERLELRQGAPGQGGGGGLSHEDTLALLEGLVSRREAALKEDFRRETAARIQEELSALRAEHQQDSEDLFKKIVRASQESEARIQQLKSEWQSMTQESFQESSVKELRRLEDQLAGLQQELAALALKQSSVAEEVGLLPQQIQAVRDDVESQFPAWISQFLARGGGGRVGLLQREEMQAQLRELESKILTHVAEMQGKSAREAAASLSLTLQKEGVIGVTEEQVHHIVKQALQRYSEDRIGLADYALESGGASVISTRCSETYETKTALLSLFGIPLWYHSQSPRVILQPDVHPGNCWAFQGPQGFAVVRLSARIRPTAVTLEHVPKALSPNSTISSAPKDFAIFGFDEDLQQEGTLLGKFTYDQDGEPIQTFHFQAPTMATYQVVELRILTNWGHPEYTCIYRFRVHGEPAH
inactive: bafetinib -0.04 | [1] 0.016 | nilotinib -0.007 | [2] -0.036 | dasatinib 0.004 | [3] -0.071 | [4] -0.052 | [5] -0.008 | tipifarnib 0.013 | mubritinib -0.064 | [6] 0.002 | [7] 0.011 | [8] -0.054 | [9] -0.03 | entinostat 0.054 | vorinostat 0.018 | citarinostat 0.019 | silmitasertib 0.007 | [10] 0.097 | [11] -0.087

THRAP3 (UniProt Q9Y2W1)
Chain of UniProt Q9Y2W1 (Q9Y2W1 whole entry, looked up): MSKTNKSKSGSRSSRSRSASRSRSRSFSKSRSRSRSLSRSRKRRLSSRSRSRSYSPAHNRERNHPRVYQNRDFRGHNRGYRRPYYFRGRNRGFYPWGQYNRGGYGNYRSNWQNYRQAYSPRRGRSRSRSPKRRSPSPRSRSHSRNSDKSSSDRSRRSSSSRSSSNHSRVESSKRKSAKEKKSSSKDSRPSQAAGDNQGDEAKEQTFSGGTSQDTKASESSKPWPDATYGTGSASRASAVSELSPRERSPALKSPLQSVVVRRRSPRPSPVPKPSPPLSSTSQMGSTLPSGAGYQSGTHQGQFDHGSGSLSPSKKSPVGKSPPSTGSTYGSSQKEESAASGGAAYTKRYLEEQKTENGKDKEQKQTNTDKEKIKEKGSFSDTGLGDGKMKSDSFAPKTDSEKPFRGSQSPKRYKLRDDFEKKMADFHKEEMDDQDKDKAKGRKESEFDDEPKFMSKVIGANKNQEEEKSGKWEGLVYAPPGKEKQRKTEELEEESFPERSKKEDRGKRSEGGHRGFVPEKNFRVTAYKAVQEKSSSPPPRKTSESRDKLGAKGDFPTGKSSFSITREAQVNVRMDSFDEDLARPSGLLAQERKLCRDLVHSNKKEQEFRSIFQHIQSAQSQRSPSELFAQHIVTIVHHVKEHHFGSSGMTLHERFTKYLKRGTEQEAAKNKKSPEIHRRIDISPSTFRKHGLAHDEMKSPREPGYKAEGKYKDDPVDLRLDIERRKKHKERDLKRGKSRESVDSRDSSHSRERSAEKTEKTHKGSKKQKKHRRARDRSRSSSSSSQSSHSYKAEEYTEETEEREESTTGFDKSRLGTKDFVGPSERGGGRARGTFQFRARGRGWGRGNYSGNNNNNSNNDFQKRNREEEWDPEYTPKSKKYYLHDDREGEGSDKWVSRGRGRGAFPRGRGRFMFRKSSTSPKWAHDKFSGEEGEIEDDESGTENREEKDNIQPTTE
inactive: bafetinib 0.052 | [1] -0.025 | nilotinib 0.049 | [2] -0.177 | dasatinib -0.009 | [3] 0 | [4] -0.045 | [5] -0.033 | tipifarnib 0.118 | mubritinib 0.063 | [6] -0.02 | [7] -0.076 | [8] -0.153 | [9] -0.037 | entinostat 0.024 | vorinostat 0.021 | citarinostat 0.005 | silmitasertib -0.169 | [10] -0.026 | [11] -0.257

TIMM29 (UniProt Q9BSF4)
Chain of UniProt Q9BSF4 (Q9BSF4 whole entry, looked up): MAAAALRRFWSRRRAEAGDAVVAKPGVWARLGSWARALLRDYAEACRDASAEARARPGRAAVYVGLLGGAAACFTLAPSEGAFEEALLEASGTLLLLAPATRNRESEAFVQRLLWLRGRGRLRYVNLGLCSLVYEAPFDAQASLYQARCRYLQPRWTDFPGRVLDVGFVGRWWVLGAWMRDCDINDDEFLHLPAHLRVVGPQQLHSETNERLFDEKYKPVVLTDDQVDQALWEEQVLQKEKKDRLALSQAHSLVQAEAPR
inactive: bafetinib -0.051 | [1] -0.077 | nilotinib -0.002 | [2] 0.069 | dasatinib -0.031 | [3] -0.039 | [4] -0.029 | [5] 0.057 | tipifarnib -0.046 | mubritinib 0.064 | [6] -0.16 | [7] -0.024 | [8] -0.069 | [9] -0.011 | entinostat -0.04 | vorinostat -0.093 | citarinostat -0.016 | silmitasertib 0.006 | [10] -0.08 | [11] -0.004

SSB (UniProt P05455)
Chain of UniProt P05455 (P05455 whole entry, looked up): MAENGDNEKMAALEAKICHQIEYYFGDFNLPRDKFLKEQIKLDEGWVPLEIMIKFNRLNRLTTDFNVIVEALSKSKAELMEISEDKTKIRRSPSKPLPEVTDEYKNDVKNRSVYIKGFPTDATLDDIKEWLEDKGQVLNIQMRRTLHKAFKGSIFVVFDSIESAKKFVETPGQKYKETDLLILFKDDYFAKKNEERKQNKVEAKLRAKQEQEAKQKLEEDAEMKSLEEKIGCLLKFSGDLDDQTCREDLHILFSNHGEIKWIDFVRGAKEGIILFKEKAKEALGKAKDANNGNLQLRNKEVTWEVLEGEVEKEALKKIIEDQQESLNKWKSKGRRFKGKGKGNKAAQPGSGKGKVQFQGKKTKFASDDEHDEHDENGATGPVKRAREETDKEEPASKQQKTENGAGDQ
inactive: bafetinib -0.022 | [1] -0.018 | nilotinib -0.057 | [2] -0.125 | dasatinib -0.06 | [3] -0.123 | [4] -0.048 | [5] -0.02 | tipifarnib 0.051 | mubritinib -0.111 | [6] -0.018 | [7] -0.181 | [8] -0.01 | [9] -0.091 | entinostat 0.039 | vorinostat 0.085 | citarinostat 0.02 | silmitasertib -0.035 | [10] -0.089 | [11] -0.085
